This note sets out measurements from PubChem BioAssay.

SMILES strings stand for the structures. Potency and affinity values are given separately. Records with an inconclusive call do not appear. Entries that show only a call come without a potency. Calls of active or inactive are those of the source.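 Rule for the calls: active = fitted half-maximal concentration for viability loss no higher than twice the top valid dose, in every repeat run; inconclusive = repeat runs disagree, flat partial loss, or poor curve fit; inactive = the rest.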

The nature of the test: IOSE-T80 viability loss, PAX8-independent line – cell-based, cherry-pick, selectivity assay for PAX8 inhibitor project, dose response (AID 687032).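 Note: cells exposed to compound for 96 h before reading.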 The following applies: CellTiterGlo ATP luminescence, 96 h; series mostly up to 35 µM. In general terms: ATP-based viability assays read luminescence as a measure of living cells.
Consider `Cc1ccc(S(=O)(=O)Nc2ccc3c(c2)C(=O)N([C@H](C)CO)C[C@@H](C)[C@H](CN(C)Cc2ccc(C(F)(F)F)cc2)OCCCC[C@H](C)O3)cc1`, for which the molecule was classed as inactive.
Take `CCCC#Cc1ccc([C@H]2[C@@H](C#N)N(C(=O)C3CCCCC3)[C@H]2CO)cc1`: the molecule was classed as inactive.
Turning to `COc1ccc(NC(=O)N2CCCCN3[C@H](C2)[C@@H](c2ccc(C#Cc4ccccc4)cc2)[C@@H]3CO)cc1`, the call was inactive.
For `N#C[C@H]1[C@H](c2ccc(C#Cc3ccccc3F)cc2)[C@H](CO)N1C(=O)C1CCC1`, the outcome was inactive.
With `COc1ccc(CN(C)C[C@@H]2OCCCC[C@H](C)Oc3ccc(NC(=O)Nc4ccc(C(F)(F)F)cc4)cc3C(=O)N([C@@H](C)CO)C[C@H]2C)cc1`, the molecule was classed as inactive.
In the case of `C[C@@H]1CCCCO[C@H](CN(C)Cc2ccc(Cl)c(Cl)c2)[C@@H](C)CN([C@@H](C)CO)C(=O)c2cc(NS(=O)(=O)c3ccccc3)ccc2O1`, the molecule was called inactive.
`O=C(Nc1cccc(C(=O)O)c1)Nc1ccc2c(c1)OCO2`: the result was inactive.
Regarding `COc1cccc(C#Cc2ccc([C@H]3[C@@H](CO)N(C(=O)C4CCCCC4)[C@H]3C#N)cc2)c1`, the outcome was inactive.
To `COc1ccc(NC(=O)Nc2ccc3c(c2)C(=O)N([C@H](C)CO)C[C@H](C)[C@H](CN(C)Cc2ccc(C(F)(F)F)cc2)OCCCC[C@H](C)O3)cc1` belongs “inactive”.
